Data reported in PubChem BioAssay (NCI).
The panel holds about 79,000 compounds, 15% with a hit somewhere; the sample as a whole holds those more often. A number with no mark means an inactive call. The source made the active and inactive calls. Cut-off read from the data, not from the text of the source: active = growth inhibition above about 70%; inactive = the rest.

Legend:
[1] = NCI Yeast Anticancer Drug Screen. Data for the rad50 strain (AID 155);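 note: 0% = growth of vehicle-only cultures of the same strain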; details: S. cerevisiae rad50 strain growth inhibition; at 50.0 µM; stronger effect = higher value
Method in brief: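 Readout: growth inhibition relative to vehicle-treated cultures. Compound exposure was carried out in a genetically defined yeast strain deficient in DNA damage repair.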

[2] = NCI Yeast Anticancer Drug Screen. Data for the mec2-1 strain (AID 157); details: S. cerevisiae mec2-1 strain, at 50.0 µM, stronger effect = higher value
Method in brief: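 Each compound was tested on mec2-1 yeast, a strain altered in DNA damage repair or cell cycle control. Growth inhibition is reported relative to vehicle.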

[3] = NCI Yeast Anticancer Drug Screen. Data for the sgs1 mgt1 strain (AID 161);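 note: 0% = growth of cultures given vehicle only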; details: S. cerevisiae sgs1 mgt1 strain, at 50.0 µM, stronger effect = higher value
Method in brief: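 Test agents were incubated with a DNA-repair-mutant yeast strain. Growth was then read and compared against vehicle-treated controls.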

[4] = NCI Yeast Anticancer Drug Screen. Data for the cln2 rad14 strain (AID 165);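 note: 0% = growth equal to vehicle treated cultures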; details: S. cerevisiae cln2 rad14 strain, at 50.0 µM, stronger effect = higher value
Method in brief: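 Test compounds were added to cln2 rad14 yeast cultures; inhibition of growth was then determined by comparison with vehicle treatment.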

[5] = NCI Yeast Anticancer Drug Screen. Data for the bub3 strain (AID 167); details: S. cerevisiae bub3 mutant strain, at 50.0 µM, stronger effect = higher value
Method in brief: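 Readout: yeast growth inhibition, expressed relative to vehicle-only wells. The test organism is a mutant strain from a panel with lesions in DNA repair or checkpoint genes.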

[6] = NCI Yeast Anticancer Drug Screen. Data for the mlh1 rad18 strain (AID 175); details: S. cerevisiae mlh1 rad18 strain growth inhibition; at 50.0 µM; stronger effect = higher value
Method in brief: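 Inhibition values reflect reduced growth of mutant yeast versus vehicle-treated controls following compound exposure; the mutations affect DNA damage repair.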

Compound | growth inhibition [1] | growth inhibition [2] | growth inhibition [3] | growth inhibition [4] | growth inhibition [5] | growth inhibition [6]
CCOCCOCCOCc1nc(C#N)c(N)o1 | -35.6% | -23.3% | -27.8% | -14.8% | -30.5% | -63.4%
O=C(O)C1CC(Cl)C(Cl)CC1C(=O)O (stereo unspecified) | -2.9% | -27.1% | 0.85% | 0.2% | -19.2% | -5.1%
c1ccc(N=C(c2ccccc2)c2ccccc2)cc1 | 9.25% | -6.65% | -6.05% | -6.65% | -7.65% | 26.3%
CCC(C)OC(=O)CC(c1ccccc1)N1CCCCC1 (stereo unspecified) | 7.5% | -10.4% | 3% | -26.4% | -0.65% | -4.5%
O=C(OC1CCC2(CC1)N=NC1(CCC(OC(=O)c3ccccc3)CC1)S2)c1ccccc1 (stereo unspecified) | -1.15% | 18.3% | -2.25% | -7.6% | -1.1% | 8.1%
C=CCNC(=S)NCc1ccc(Cl)cc1 | 21.3% | 7.8% | 22.7% | -46.6% | 5.15% | 12.1%
CCN(CC)Cc1cc(C)c(O)c(N=Nc2ccc(-c3ccc(N)c(OC)c3)cc2OC)c1C | -21.4% | 12.7% | -8.05% | -2.05% | -6.1% | -21.4%
CCOC(=O)CC1C(O)C(=O)N(C)C1c1ccccc1 (stereo unspecified) | 21% | -8.05% | 1.75% | 42.3% | 9% | -50.4%
O=c1c(Cl)c(Cl)cnn1CCc1ccncc1 | 2.2% | -4.05% | -19.6% | 11.4% | -7.3% | -2.65%
COC(=S)SCSC(=S)OC | -12.2% | -27.3% | -2.5% | -14.9% | -6.45% | -27.9%
COc1ccc(Nc2cccc(Cl)c2)cc1 | 97% (active) | 98.2% (active) | 96.5% (active) | 95.9% (active) | 95.6% (active) | 97.8% (active)
CCn1c(=O)c(Cl)c2n(C)c3ccccc3n2c1=O | -6.2% | -7.7% | -2.85% | -4.4% | 10.6% | -1.05%
O=S(=O)(c1ccc(NC(=S)NCc2ccco2)cc1)N1CCCCC1 | 46% | 5.6% | 42.1% | 38.3% | 28.9% | 25.6%
CN1CCn2c(Br)ccc2C1=O | 13.6% | -11.6% | -1.55% | 8.45% | 2.65% | -3.3%
Cn1c(=O)c2[nH]c(C(=O)O)nc2n(C)c1=O | 17.4% | -2.35% | 5.7% | 9.35% | -8.3% | 9.85%
c1ccc(B2OB(c3ccccc3CN3CCCC3)OB(c3ccccc3CN3CCCC3)O2)c(CN2CCCC2)c1 | 21% | 4.15% | 0.05% | 17.1% | 0.75% | 15.4%
Cc1ccc(OC(=O)c2ccc([N+](=O)[O-])cc2)cc1C(C)C | -15.6% | -9.25% | -11.7% | -6.45% | -10.1% | -22%
COc1ccccc1NC(=O)C1=C(C)NC(C)=C(C(=O)Nc2ccccc2OC)C1c1ccccc1Cl | 11.3% | -4.4% | 3.85% | 17.9% | -6.45% | 23.4%
COc1ccc(CC(CN)P(=O)(O)O)cc1 (stereo unspecified) | 29.3% | 4.2% | 8.5% | 4.45% | 15.1% | 4%
O=C(NCCCOc1ccc(Cl)c(Cl)c1)NCCc1ccc(Cl)c(Cl)c1 | 6.65% | 4.7% | -3.95% | -8.9% | 0.95% | 15.4%
O=[N+]([O-])c1ccc(/C=C(/c2ccc([N+](=O)[O-])o2)S(=O)(=O)C(Cl)(Cl)Cl)cc1 | 96.7% (active) | 97.2% (active) | 98.3% (active) | 97.1% (active) | 90.1% (active) | 97.8% (active)

Compound | growth inhibition [1] | growth inhibition [2] | growth inhibition [3] | growth inhibition [4] | growth inhibition [5] | growth inhibition [6]
CC(=O)n1oc2ccc(Br)cc2c1=O | -3.6% | 1.2% | -7.8% | -5.4% | 9.25% | 9.75%
CC(=O)CSCc1ccccn1 | 5.05% | 15% | -18.6% | 10.2% | 22.6% | -1.9%
O=C(CCCl)NNC1=NCCCN1 | 2.5% | -14.3% | -15.4% | 23.2% | -4.35% | -0.05%
CCOC(=O)C1=C(NC(C)=O)Sc2ccccc2C1 | 27.9% | 6.6% | 1.8% | -19.3% | 2.45% | 25%
CC(C)NC(=O)CS(=O)(=O)c1ccc(N)cc1 | -2.3% | -11.8% | 2.1% | -0.3% | 30% | 7.7%
COc1ccccc1NC(=O)CC(=O)n1nc(C)c(N=Nc2ccccc2F)c1C | -41.6% | 1.45% | -28.2% | 6.8% | -31.9% | -30.3%
COc1ccccc1/C=C1\CCC(CN(C)C)C1=O (stereo unspecified) | 82.2% (active) | 89.5% (active) | 91.8% (active) | 55.4% | 91.1% (active) | 92.2% (active)
CCC(COCC(CC)C(=O)O)C(=O)O (stereo unspecified) | 11.3% | 1.1% | 18.6% | 19.1% | 12.7% | 15.2%
CC(C)(C)NC(=O)c1cccc(C(=O)NC(C)(C)C)n1 | 3.3% | -8% | -0.3% | -7.9% | -13.3% | -16.4%
O=C1OC(=O)C2C1C1(Cl)CC2(Cl)C(Cl)=C1Cl (stereo unspecified) | -3.05% | -31.8% | 2% | -30.8% | -23.1% | -18.6%
COC(=O)C(Cc1nc2ccc(Cl)cc2[nH]c1=O)C(=O)C(=O)Nc1cc(C)ccc1C (stereo unspecified) | -19.2% | 4.85% | -33% | -35.6% | -26.4% | 14.5%
CC(C)=CC(=O)C/C(=N\NC(N)=S)C(=O)Nc1ccc(Cl)cc1 | -7.4% | -27.5% | 5.55% | 9.45% | 5.1% | -1.3%
CC(=O)NNC(=S)/N=C\c1c(O)[nH]c(=O)[nH]c1=O | -23.1% | -30.1% | -15.4% | -0.6% | -4% | -9.85%
Cc1cc(=O)[nH]c(N/N=C/c2ccco2)n1 | -20.8% | -48.8% | -16.8% | 6.75% | -33.8% | -15.3%
O=[N+]([O-])c1ccc(/C=C/c2csnn2)cc1 | -16.7% | -31.8% | -13.8% | 22% | 2% | -24.6%
Nc1nnnn1CCc1ccccc1 | 7.75% | 6.3% | -4% | -10.8% | 4.4% | 9.75%
Nc1nnnn1C1CCCCC1 | 9.3% | 3.8% | -4.65% | -8.65% | -11.3% | 20.9%
CCOc1ccc(NC(=O)/C(Cc2nc3ccccc3[nH]c2=O)=N\O)cc1 | 21.9% | -5.1% | -15.9% | 15.8% | 4.1% | -4.7%
O=C1c2ccccc2C(=O)c2c(Nc3ccc(Nc4cccc5c4C(=O)c4ccccc4C5=O)c4c3C(=O)c3ccccc3C4=O)cccc21 | -28.4% | -39% | 4.7% | -3.2% | -19.3% | -26.8%
O=C(NC1CCCCC1NC(c1ccccc1)(c1ccccc1)c1ccccc1)C(=O)NC1CCCCC1NC(c1ccccc1)(c1ccccc1)c1ccccc1 (stereo unspecified) | -33.9% | -22.4% | -13.7% | 12.1% | -10.1% | -2.35%
